{
  "source": "PubChem BioAssay AID463173",
  "about": "(ICCB-Longwood Screening Facility, Harvard Medical School, 2010)",
  "note": "Hit rate of the full screen: of about 52,000 compounds, about 1,700 (3.3%) were called active. Many of the other results were omitted from the sample, so actives are more common in it than they were. Values without a mark were called inactive. No stated cut-off is given here; in the data, active means survival mostly below about 52% (no sharp cut-off); inactive means mostly above about 56%.",
  "data": [
    {"system": "Wild type", "test": "S. aureus survival, RN4220 and DeltatarO strains – OD600, teichoic acid synthesis inhibitors, primary screen (AID 463173)", "settings": "S. aureus RN4220 wild type/DeltatarO growth, OD600, 18 h, stronger effect = lower value, screened at 18.75 µg/mL (by protocol)", "values": [
      {"molecule": "O=C(NCCc1ccc(Cl)cc1)c1ccc2c(c1)N(Cc1ccc(Cl)cc1)C(=O)CS2", "survival": "98%"},
      {"molecule": "O=C(NCC(c1ccco1)S(=O)(=O)c1ccc(Cl)cc1)c1ccc(C(F)(F)F)cc1", "note": "(stereo not given)", "survival": "-1% (active)"},
      {"molecule": "Cc1ccc2c(=O)c(C(=O)c3cccc(Cl)c3)cn(CC(=O)NC3CCCCC3)c2n1", "survival": "126%"},
      {"molecule": "COc1ccc(N2C(=O)CSC23C(=O)N(Cc2ccc(C)cc2)c2ccccc23)cc1Cl", "note": "(stereo not given)", "survival": "135%"},
      {"molecule": "Cc1ccn2c(Nc3ccccc3C)c(-c3ccc(N4CCOCC4)cc3)nc2c1", "survival": "113%"},
      {"molecule": "COc1ccc(OC(=O)c2cc(-c3ccc4c(c3)OCCO4)on2)cc1", "survival": "109%"},
      {"molecule": "COc1ccc(NCc2cc3cc4c(cc3n(CC(=O)Nc3cc(C)cc(C)c3)c2=O)OCO4)cc1", "survival": "60%"},
      {"molecule": "COc1ccc(-c2nn3c(-c4ccccc4C)nnc3c3ccccc23)cc1", "survival": "-3% (active)"},
      {"molecule": "O=C1c2[nH]nc(-c3ccccc3O)c2C(c2ccc(F)cc2)N1CCO", "note": "(stereo not given)", "survival": "81%"},
      {"molecule": "COc1ccc(NC(=O)c2ccco2)cc1NC(=O)COc1cc(C)ccc1C(C)C", "survival": "85%"},
      {"molecule": "CCCN1C(C(=O)c2ccccc2)=C(OC(=O)C(C)(C)C)c2ccccc2S1(=O)=O", "survival": "86%"},
      {"molecule": "Cc1nc(CC(=O)Nc2ccc(C)c(C)c2)cs1", "survival": "80%"},
      {"molecule": "CCCN1C(C(=O)c2ccccc2)=C(OC(=O)COc2ccc(C)cc2)c2ccccc2S1(=O)=O", "survival": "25%"},
      {"molecule": "CCC(C)NC(=O)c1c(C)oc2nc(C)nc(N3CCOCC3)c12", "note": "(stereo not given)", "survival": "88%"},
      {"molecule": "Cc1ccc(OCCCn2c(CCNC(=O)C3CCCCC3)nc3ccccc32)c(C)c1", "survival": "95%"},
      {"molecule": "COc1ccc(F)cc1S(=O)(=O)NCCc1sc2nc(-c3ccc(F)cc3)nn2c1C", "survival": "57%"},
      {"molecule": "O=C(CN1C(=O)COc2ccc(S(=O)(=O)N3CCCCCC3)cc21)NCCc1ccccc1", "survival": "92%"},
      {"molecule": "CCOc1cc(Cn2c(-c3ccc(O)c(OCC)c3)nc3ccccc32)ccc1O", "survival": "80%"},
      {"molecule": "Cc1ccc(CN2CCC(CNC(=O)c3cnn(-c4ccccc4)c3C3CCN(C(=O)OC(C)(C)C)CC3)CC2)cc1", "survival": "73%"},
      {"molecule": "Cc1nn(-c2nc(-c3ccc(F)cc3)cc(C(F)(F)F)n2)c(C)c1Cl", "survival": "-2% (active)"},
      {"molecule": "COC(=O)c1ccc(CSc2nc3c([nH]c4ccccc43)c(=O)n2-c2cc(C)cc(C)c2)o1", "survival": "0% (active)"},
      {"molecule": "Clc1ccc2[nH]c3nc4ccccc4nc3c2c1", "survival": "104%"},
      {"molecule": "COc1cc2ccccc2cc1C(=O)Nc1ccc2oc(-c3ccc(Cl)cc3)nc2c1", "survival": "91%"},
      {"molecule": "CN(Cc1ccccc1)S(=O)(=O)c1ccc(F)c(C(=O)Nc2cc(Cl)cc(Cl)c2)c1", "survival": "76%"},
      {"molecule": "Cc1cc(=O)c2c(o1)CC(C)(C)CC2=O", "survival": "110%"},
      {"molecule": "CCC(=O)NCC1(c2ccccc2)CCCC1", "survival": "102%"},
      {"molecule": "CCCc1ccc(OCC(=O)Nc2sc(C(=O)OCC)c(C)c2C(=O)OCC)cc1", "survival": "92%"},
      {"molecule": "Cc1nc(-c2ccccc2)sc1CCNC(=O)C(=O)Nc1ccc(F)c(Cl)c1", "survival": "1% (active)"},
      {"molecule": "CCOC(=O)c1cnc2c(ccc3ccccc32)c1Nc1cccc(OC)c1", "survival": "68%"},
      {"molecule": "CCOC(=O)c1cc(-c2ccccc2)n(CCCC(=O)Nc2ccc(C)cc2Cl)c1C", "survival": "91%"},
      {"molecule": "CCOC(=O)C1CCN(C(=O)c2ccc3c(c2)N=C(CC)c2cc(C)ccc2S3)CC1", "survival": "29%"},
      {"molecule": "Cc1ccc(CNC(=O)C2(c3cccs3)CCOCC2)cc1", "survival": "69%"},
      {"molecule": "C=CCn1c(C(=O)OCC)cc2oc(C)cc21", "survival": "111%"},
      {"molecule": "Cc1ccc2ccc3cc(C(=O)N4CCN(c5ccccc5)CC4)nc3c2[nH]1", "survival": "128%"},
      {"molecule": "CCOC(=O)c1ccccc1NC(=O)Cc1c(C(=O)O)c(C)cn1C", "survival": "-1% (active)"},
      {"molecule": "CCOC(=O)c1cnc2ccc(Cl)cc2c1Nc1ccc(N2CCOCC2)cc1", "survival": "0% (active)"},
      {"molecule": "CCc1ccccc1N1CC(c2nc3ccccc3n2CCOc2ccc(Cl)c(C)c2)CC1=O", "note": "(stereo not given)", "survival": "2% (active)"},
      {"molecule": "COc1cc(C(=O)N(CCCN(C)C)c2nc3c(OC)cccc3s2)cc(OC)c1OC", "survival": "124%"},
      {"molecule": "Fc1ccc(Nc2c3c(nc4ccccc24)CCC3)cc1", "survival": "70%"},
      {"molecule": "COc1ccc(CNC(=O)c2ccc(-c3nc(CSc4ccccc4)c(C)o3)cc2)cc1OC", "survival": "77%"},
      {"molecule": "CCc1ccc(NC(=O)Cn2c(=O)n(Cc3ccco3)c(=O)c3oc4ccccc4c32)cc1", "survival": "87%"},
      {"molecule": "CCOC(=O)c1cccc(NS(=O)(=O)c2cc(Br)cc3c2N(C(=O)C2CC2)CC3)c1", "survival": "151%"},
      {"molecule": "CC1CCCCN1S(=O)(=O)c1ccc(NC(=O)C2COc3ccccc3O2)cc1", "note": "(stereo not given)", "survival": "125%"},
      {"molecule": "CCCNC(=O)c1ccc2c(c1)nc(C)n2-c1cccc(C)c1", "survival": "82%"},
      {"molecule": "COc1ccccc1Nc1nc(-c2ccccc2F)nc2ccccc12", "survival": "73%"},
      {"molecule": "COc1ccc(-c2cccc(NS(=O)(=O)c3cc(C(F)(F)F)ccc3Cl)c2)nn1", "survival": "59%"},
      {"molecule": "CCOC(=O)CC(NC(=O)CCc1c(C)nc2c(c1C)c(=O)n(C)c(=O)n2C)c1ccc(OCC)c(OC)c1", "note": "(stereo not given)", "survival": "82%"},
      {"molecule": "Cc1ccc(C(=O)Nc2c(C)nc3ccccn3c2=O)cc1", "survival": "88%"},
      {"molecule": "Cc1cccc(-c2nc(CCNC(=O)Cc3ccc(F)cc3)cs2)c1", "survival": "14% (active)"},
      {"molecule": "CCc1nnc2c(N3CCN(c4cccc(C(F)(F)F)c4)CC3)nc3ccccc3n12", "survival": "120%"},
      {"molecule": "CCc1ccc(C(=O)c2cn(CC(=O)Nc3cccc(OC)c3)c3ccc(OC)cc3c2=O)cc1", "survival": "77%"},
      {"molecule": "CCOc1ccc(CNC(=O)C2CCN(Cc3cc4ccccc4n3Cc3ccccc3C)CC2)cc1", "survival": "60%"},
      {"molecule": "Fc1ccc(C(c2nnnn2C2CCCC2)N2CCc3ccccc32)cc1", "note": "(stereo not given)", "survival": "122%"},
      {"molecule": "Cc1ccc(CNS(=O)(=O)c2ccc(C(=O)N(C)C)s2)cc1", "survival": "-6% (active)"},
      {"molecule": "CN(C)C(=O)C1Cc2ccccc2CN1S(=O)(=O)c1ccc(F)cc1", "note": "(stereo not given)", "survival": "105%"},
      {"molecule": "CCn1ccc2cc(S(=O)(=O)N3CCC(C(=O)NCc4ccc(OC)cc4)CC3)ccc21", "survival": "-3% (active)"},
      {"molecule": "CCOc1ccc(CC(=O)NCCc2csc(-c3ccc(C(F)(F)F)cc3)n2)cc1", "survival": "90%"},
      {"molecule": "Cc1ccc(CSc2nc3ccncc3n2Cc2nc(-c3ccccc3C)oc2C)cc1", "survival": "0% (active)"},
      {"molecule": "COc1cc(NC(=O)c2nc3ccccc3nc2N2CCCCC2)cc(OC)c1OC", "survival": "82%"},
      {"molecule": "COc1ccc(-c2n[nH]c3c2C(c2ccc(Cl)cc2Cl)NC3=O)cc1", "note": "(stereo not given)", "survival": "0% (active)"}
    ]}
  ]
}
